Bioassay records as filed in PubChem.
PHOSPHO1 inh: PubChem AID 1565 | Phosphoethanolamine/phosphocholine phosphatase (Homo sapiens), Q8TCT1 | recombinant PHOSPHO1, absorbance phosphatase assay | inhibition, % at 13.3 µM | hit rate 1.1% among 290,000; in the data active = inhibition above about 60%
Target sequence (Q8TCT1 whole entry, looked up): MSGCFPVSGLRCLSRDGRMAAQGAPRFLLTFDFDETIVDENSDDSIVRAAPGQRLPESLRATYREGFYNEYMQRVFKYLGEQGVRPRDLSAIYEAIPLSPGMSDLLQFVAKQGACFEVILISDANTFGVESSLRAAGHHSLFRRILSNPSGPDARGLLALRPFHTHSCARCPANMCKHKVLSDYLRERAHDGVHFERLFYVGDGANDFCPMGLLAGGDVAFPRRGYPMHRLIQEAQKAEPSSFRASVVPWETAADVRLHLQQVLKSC
HDAC3 inhib: HDAC3 deacetylase inhibitors, primary screen, biochemical, fluorescence, cell-free homogeneous. Histone deacetylase 3 (Homo sapiens), O15379. AID 2718, 2010. inhibition, % at 8.3 µM. recombinant HDAC3, fluorogenic peptide/trypsin coupled. hit rate 0.15% among 320,000; in the data active = inhibition above about 26%, passing the limit was not always enough; inconclusive = no clear call, values can overlap the other calls
Target sequence (O15379 whole entry, looked up): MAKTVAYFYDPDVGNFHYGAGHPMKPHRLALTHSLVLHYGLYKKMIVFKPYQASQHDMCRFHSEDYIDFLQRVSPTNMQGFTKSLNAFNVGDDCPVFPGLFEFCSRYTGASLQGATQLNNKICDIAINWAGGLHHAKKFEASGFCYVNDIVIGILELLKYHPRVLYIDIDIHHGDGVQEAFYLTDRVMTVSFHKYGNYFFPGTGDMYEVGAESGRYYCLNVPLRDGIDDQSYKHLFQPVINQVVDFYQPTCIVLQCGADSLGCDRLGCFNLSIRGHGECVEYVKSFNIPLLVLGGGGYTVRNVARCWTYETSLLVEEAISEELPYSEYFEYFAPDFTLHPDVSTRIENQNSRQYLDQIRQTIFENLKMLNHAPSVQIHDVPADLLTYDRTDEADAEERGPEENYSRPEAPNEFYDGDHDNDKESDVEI
TMEM16A inh: TMEM16A chloride channel inhibitors, primary screen, cell-based, HTS; Anoctamin-1 (Mus musculus), Q8BHY3; HEK293 TMEM16A/YFP iodide influx fluorescence, ionomycin; normalized B-score (activity score, 25-100; higher = stronger inhibition) at 10 µM; hit rate 1.2% among 310,000; AID 588511, 2011;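 active = ratio plate-corrected score three or more library SD toward inhibition, starting fluorescence score within five deviations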;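 note: score derived from kinetic fluorescence span divided by baseline fluorescence per well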
CHT allo act: CHT positive allosteric modulators, primary screen, cell-based, membrane potential dye, choline EC20; High affinity choline transporter 1 (Homo sapiens), Q9GZV3; CHT-expressing cells; hits give high values; LV-AA mutant CHT in HEK293 cells; B-score at 10 µM; hit rate 0.49% among 310,000; AID 488977, 2010;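 active = initial fluorescence not abnormally high and integrated response B-score, plate-corrected, over 3 SD above library mean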
CHT block: inhibitors of human choline transporter CHT. B-score at 10 µM. hit rate 0.86% among 310,000. AID 488975, 2010. CHT-expressing cells, membrane potential dye, choline response; hits give low values;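 active = B-score over 3 SD under the library average, and starting fluorescence ratio not unusually high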;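 note: choline stimulus applied at its EC90 after an EC20 pre-addition; B-score computed on integrated fluorescence ratio after choline addition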
TMEM16A act: TMEM16A chloride channel activators or potentiators, primary screen, cell-based, HTS; AID 623877, 2012; HEK293 TMEM16A/YFP-H148Q/I152L, iodide quench fluorescence; hits give low values; Anoctamin-1 (Mus musculus), Q8BHY3; B-score at 10 µM; hit rate 0.3% among 340,000;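 active = fluorescence-ratio B-score plate-corrected deviation score at least 3 library SD below zero, with starting fluorescence score within 5 deviations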;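 note: channel opened by trigger with iodide after compound preincubation; score built on the fluorescence ratio of max minus min over baseline; more negative score means more quench and so TMEM16A activation or potentiation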
CHT block conf: CHT inhibitors, confirmation, cell-based, membrane potential dye, duplicate | AID 493221, 2011 | shares compounds with CHT block | hit rate 70% among 2,400 | CHT-expressing cells, choline membrane potential dye; LV-to-AA substituted CHT, HEK293 cells | CHT activity remaining % of control (hits give low values), % at 10 µM;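 active = choline transporter activity left, mean of duplicates at 10 µM, below buffer-only control mean minus 3 SD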;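 note: depolarization triggered by choline at its EC90 following an EC20 pre-addition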
HEK293 MPD ctr: membrane potential effects in parental HEK293, counter-screen for CHT inhibitor project, cell-based, membrane potential dye; hit rate 4% among 2,400; shares compounds with CHT block; AID 493222, 2011; choline response; active = decrease or increase beyond buffer ±3SD; membrane potential ratio readout (active if shifted either direction beyond buffer ±3SD; no single direction) at 10 µM;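 note: parental cells lack the transporter so any hit is non-specific; ratio is peak minus trough fluorescence over baseline after EC90 choline challenge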
Of the large screens only hits and unclear results are named; the others gave an inactive call (follow-up assays come after a bar, where shown). In the library only some 3.2% were active in any assay of this set; here they are far more common.

Cc1noc(C)c1COc1ccccc1C(=O)NC(C)CCc1ccccc1 (centres undefined)	none (no result: PHOSPHO1 inh, HDAC3 inhib, TMEM16A inh, CHT allo act, CHT block)
Cc1ccc(SCc2nc(-c3ccccc3)no2)cc1	none
COCCNC(=O)C(=O)NNC(=O)CCc1ccccc1	CHT block -5.5 | CHT block conf inactive | HEK293 MPD ctr inactive
COc1cccc(/C=C2\SC(=S)N(NS(=O)(=O)c3ccccc3)C2=O)c1OC	CHT block -5.7 | CHT block conf 44% | HEK293 MPD ctr inactive
O=C(c1cnn2c(C(F)(F)F)cc(-c3cccs3)nc12)N1CCN(Cc2ccccc2)CC1	CHT block -5.5 | CHT block conf 57% | HEK293 MPD ctr inactive
Cc1cc(OCCn2nc(C(=O)O)c3ccccc3c2=O)ccc1C(C)C	none (no result: HDAC3 inhib, TMEM16A inh, CHT allo act, CHT block)
O=C1CC2(CCN(C(=O)c3ccc(Cl)cc3)CC2)Oc2ccccc21	none (no result: PHOSPHO1 inh)
COc1cccc(/C=N/NC(=O)C(=O)NCc2cccnc2)c1OC	CHT block -5.9 | CHT block conf inactive | HEK293 MPD ctr inactive
CCOC(=O)c1[nH]ncc1CN1CCCC(C(=O)c2ccc(C(C)(C)C)cc2)C1 (centres undefined)	CHT block -8.8 | CHT block conf inactive | HEK293 MPD ctr inactive
CCOC(=O)c1ccc(NC(=S)NNC(=O)C2(C)CC2(Cl)Cl)cc1 (centres undefined)	CHT block -6.7 | CHT block conf inactive | HEK293 MPD ctr inactive
CN1/C(=C/C(=O)c2ccc(Cl)cc2)Sc2cc3c(cc21)OCO3	none
Cc1cccc(C(=O)N2CCc3cc(-c4csc(NC(=O)CN5CCCC5)n4)ccc32)c1	none
Cc1cc(Cl)ccc1OC(C)C(=O)NCCCCc1ccccc1 (centres undefined)	none
CCOC(=O)c1c(CSc2ccccc2)n(C)c2ccc(O)c(CN3CCN(C)CC3)c12	CHT block -7.6 | CHT block conf 31% | HEK293 MPD ctr inactive
COc1ccc(CNC2CCN(Cc3ccccc3)CC2)cc1	none
O=S(=O)(Cc1ccccc1)NCC1CCCN(Cc2cccc3nonc23)C1 (centres undefined)	none
Cc1cccc(NC(=O)c2n[nH]c([N+](=O)[O-])c2Br)c1C	CHT block -5 | CHT block conf 61% | HEK293 MPD ctr inactive
O=C(NC(=S)NNC(=O)c1ccccc1[N+](=O)[O-])c1ccccc1	none
COc1cccc(N2CCN(C(=O)c3ccc(Cl)c(NC4=NC5CS(=O)(=O)CC5S4)c3)CC2)c1 (centres undefined)	none
CC(=O)Oc1ccc2nc(-c3cccs3)oc(=O)c2c1	none
CCOC(=O)C1CCN(c2cc3c(cc2NC(=O)c2ccccc2F)n(C)c(=O)n3C)CC1	none
Cc1ccc(Sc2ncccc2NC(=O)c2ccccc2Cl)cc1	CHT block -5 | CHT block conf inactive | HEK293 MPD ctr inactive
CC(SCC(=O)O)c1nc2ccccc2[nH]1 (centres undefined)	CHT block -5.7 | CHT block conf inactive | HEK293 MPD ctr inactive
O=C(c1cc(COc2ccc(F)cc2Cl)on1)N1CCC(c2ccncc2)CC1	TMEM16A inh 25, CHT block -6.5 | CHT block conf 56% | HEK293 MPD ctr inactive
COCCCN1C(=O)C(=O)/C(=C(/O)c2ccccc2)C1c1ccc(N(C)C)cc1 (centres undefined)	none
COc1ccc(S(=O)(=O)N2CCN(CCc3ccccc3)CC2)c(OC)c1	CHT block -5.5 (no result: PHOSPHO1 inh) | CHT block conf 48% | HEK293 MPD ctr inactive
O=C(CCCOc1ccc(Cl)cc1Cl)NC(Cc1ccccc1)C(=O)O (centres undefined)	none (no result: PHOSPHO1 inh, HDAC3 inhib, TMEM16A inh, CHT allo act, CHT block)
C[C@@H](NCCc1ccc(O)cc1)[C@@H](O)c1ccc(O)cc1	CHT block -5 (no result: PHOSPHO1 inh) | CHT block conf 47% | HEK293 MPD ctr inactive
COC(=O)C1(CC2CC(c3cccc(Br)c3)=NO2)CCN(C(=O)OC(C)(C)C)CC1 (centres undefined)	CHT block -5 | CHT block conf inactive | HEK293 MPD ctr inactive
CC(=O)Nc1ccc(S(=O)(=O)Nc2nc3ccccc3nc2Nc2ccc(O)cc2)cc1	none
Cc1ccc(-c2nc3c(Cl)cc(Cl)cc3c(=O)n2O)cc1	TMEM16A inh 100, CHT block -5.45 (no result: PHOSPHO1 inh) | CHT block conf 45.8% | HEK293 MPD ctr inactive
CN(C)c1ccc(/C=N/NC(=O)c2nonc2N)cc1[N+](=O)[O-]	none
CC1Cc2nc(SCC(=O)N3CCCc4ccccc43)n(C)c(=O)c2S1 (centres undefined)	CHT block -7.6 | CHT block conf 24% | HEK293 MPD ctr inactive
Cc1ccc(CNc2ccc(N3C(=O)CCCC3=O)cc2[N+](=O)[O-])cc1	none (no result: HDAC3 inhib)
CCCc1cc(C(=O)Nc2sc(C)c(C)c2C(=O)OCC)no1	none (no result: HDAC3 inhib, TMEM16A inh, CHT allo act, CHT block)
Cc1nnc(NCc2cccc(Cl)c2)c2ccccc12	CHT block -10.2 | CHT block conf 20.0% | HEK293 MPD ctr inactive
C=CCc1ccc(OCC(O)CN2CCC(Cc3ccccc3)CC2)c(OC)c1 (centres undefined)	CHT block -7.2 | CHT block conf 31% | HEK293 MPD ctr inactive
O=C(NNc1ccc([N+](=O)[O-])cc1)c1ccco1	none
O=C(NC[C@@H]1CCCO1)c1cccc2c1C(=O)c1ccc(N3CCOCC3)cc1S2(=O)=O	none (no result: PHOSPHO1 inh, TMEM16A inh, CHT allo act, CHT block)
CCNC(=S)NNC(=O)CC(C)C	none
CC(C)(C)c1cc(OC(=O)C2CCCC2)ccc1O	none
Cc1ccc(/C=C2\SC(=S)N(c3c(C)n(C)n(-c4ccccc4)c3=O)C2=O)cc1	CHT block -5.36 | CHT block conf 59.9% | HEK293 MPD ctr inactive
CC(=O)Oc1ccc2nc(-c3ccco3)oc(=O)c2c1	CHT block -10 | CHT block conf inactive | HEK293 MPD ctr inactive
CC(C)Cc1nc(N2CCN(C(=O)Cc3ccccc3)CC2)c(C#N)c2c1COC(C)(C)C2	none (no result: HDAC3 inhib, TMEM16A inh, CHT allo act, CHT block, TMEM16A act)
CC(=O)SC(C[N+](=O)[O-])c1cn(C(C)=O)c2ccccc12 (centres undefined)	PHOSPHO1 inh 63, CHT block -5.5 | CHT block conf 67% | HEK293 MPD ctr inactive
CC1CCCCC1NC(=O)c1ccc(S(=O)(=O)N2CCCC2)cc1 (centres undefined)	CHT block -5.4 | CHT block conf 7.2% | HEK293 MPD ctr inactive
Cn1c(CSc2nnc(SCc3ccccc3)s2)nc2ccccc21	none
